In the library only some 6.9% were active in any assay of this set; here they are far more common.
KB-V1 MDR tox: kills drug-selected multidrug resistant KB-V1 cells; KB-V1 MDR cells viability, CellTiter-Glo, 72 h; Potency, µM (highest dose often 46.1 µM), usual class: cytotoxic; 400,000 tested, 3.4% active; AID 1347076; note: nearly all actives have a fitted effect of over 60% in size
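qHTS viability screen in drug-selected KB-V1 MDR cells: 72 h compound treatment at 37 degrees C, ATP luminescence end point.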
ASM inhibitor: human S-ASM enzyme inhibition. P17405. placental ASM, HMU-PC fluorogenic substrate, 60 min. Potency, µM (titrated, usually from 57.5 µM), usual class: inhibitors. 340,000 tested, 0.006% active
Target sequence (P17405 47-631 limits assumed): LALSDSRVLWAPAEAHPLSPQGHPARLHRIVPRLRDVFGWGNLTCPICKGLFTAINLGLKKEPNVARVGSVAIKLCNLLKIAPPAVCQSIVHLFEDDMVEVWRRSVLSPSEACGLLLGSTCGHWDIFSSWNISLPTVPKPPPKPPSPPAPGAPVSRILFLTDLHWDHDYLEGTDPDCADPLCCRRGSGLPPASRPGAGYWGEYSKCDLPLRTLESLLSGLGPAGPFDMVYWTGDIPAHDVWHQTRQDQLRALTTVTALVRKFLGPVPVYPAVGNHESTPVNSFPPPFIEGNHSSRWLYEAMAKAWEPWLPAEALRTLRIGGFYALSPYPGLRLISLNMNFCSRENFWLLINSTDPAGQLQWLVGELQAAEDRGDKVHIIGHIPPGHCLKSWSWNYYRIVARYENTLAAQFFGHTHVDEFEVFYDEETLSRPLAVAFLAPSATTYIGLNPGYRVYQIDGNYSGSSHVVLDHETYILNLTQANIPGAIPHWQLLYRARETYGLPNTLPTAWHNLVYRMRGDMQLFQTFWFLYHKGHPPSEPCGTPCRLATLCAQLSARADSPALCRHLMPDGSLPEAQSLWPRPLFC
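HMU-PC0 cleavage (9 uM final) by human placental ASM, 60 min at 37 °C following 10 min compound exposure at RT; stopped at pH 10, fluorescence Ex 386/Em 447 nm.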
KB-3-1 cytotox: kills parental KB-3-1 adenocarcinoma cells; Potency, µM (doses to about 46.1 µM), usual class: cytotoxic; KB-3-1 viability, CellTiter-Glo ATP luminescence, 72 h; AID 1347075; 400,000 tested, 1.4% active; note: nearly all actives have a fitted effect of over 60% in size
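Cytotoxicity measured as CellTiter-Glo luminescence after 72 h at 37 C. Compound titrations were pinned onto drug-naive KB-3-1 parental adenocarcinoma cells grown in DMEM with 10% FBS, and normalized data fitted to concentration-response curves.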
SW480 rerep: inducers of DNA re-replication in SW480 colon cancer cells. SW480 DNA re-replication, Hoechst DNA content imaging, 48 h. Potency, µM (highest dose often 46.1 µM), usual class: activators. 340,000 tested, 1.8% active; note: nearly all actives have a fitted effect of over 55% in size
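First, 250 cells per well were seeded. Next, compound or vehicle (23 nL) was pinned in, plates sat 48 hr at 37 C. Finally Hoechst was added for 40 min before fluorescence scanning.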
Giardia killer: kills Giardia lamblia; Giardia lamblia trophozoite viability; activity change, % at 7.66 µM, hits read low; 340,000 tested, 0.15% active; in the data active = activity change below about -80%; inconclusive = between about -30% and that limit;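 note: parasites exposed to compound for two days anaerobically before the ATP read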
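Compounds were tested on trophozoites seeded at 100 cells/well and held 48 hrs at 37 deg C anaerobically. An ATP-based luminescent kit measured the remaining live cells.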
MCF10A rereplic: DNA re-replication induction in MCF 10a cells; Potency, µM (top dose mostly 46.1 µM), hits mostly activators; MCF 10A DNA re-replication, Hoechst nuclear intensity, 48 h; 350,000 tested, 2.9% active; note: nearly all actives have a fitted effect of over 50% in size
Of the large screens only hits and unclear results are named; the others gave an inactive call. Unless noted, calls come from the whole dose curve; as a rule, active = well fitted curve in the direction sought with a large enough effect; inconclusive = small, poorly fitted or top-dose-only effect, or another doubt; inactive = no such curve, though single readings can be large; an effect the other way counts as inactive or inconclusive.

CCOC(=O)C1(Cc2cccc(OC)c2)CCN(Cc2cccc(OC)c2O)CC1	KB-V1 MDR tox 5.2µM, KB-3-1 cytotox inconclusive, MCF10A rereplic inconclusive
COc1c(C(=O)Nc2ccc3[nH]c(=O)[nH]c3c2)cc2ccccc2c1Br	SW480 rerep inconclusive, MCF10A rereplic 11µM
COc1ccc(NC(=O)Cc2ccsc2)cc1S(=O)(=O)N1CCCCC1	KB-V1 MDR tox 21µM
Cc1ccc(NS(=O)(=O)c2ccc3c(c2)CCC(=O)N3)cc1Cl	none (no result: ASM inhibitor, SW480 rerep, Giardia killer, MCF10A rereplic)
CCN(CC)c1ccc(NC(=O)c2cc(CN3CCCC3)on2)c(C)c1	none (no result: ASM inhibitor, SW480 rerep, Giardia killer, MCF10A rereplic)
CS(=O)(=O)c1ccc(C(=O)OCC(=O)Nc2ccc(OC(F)(F)F)cc2)cc1[N+](=O)[O-]	KB-3-1 cytotox inconclusive (no result: ASM inhibitor, SW480 rerep, MCF10A rereplic)
Cc1nnc(SCC(=O)Nc2nc(-c3ccccc3)cs2)n1N	none
CC1CCCCN1CCNC(=O)c1ccc2c(=O)n(CCc3ccccc3)c(=O)[nH]c2c1 (centres undefined)	KB-3-1 cytotox 21µM
CCOC(=O)CSc1nnc(CSc2nc3sc4c(c3c(=O)[nH]2)CCC4)n1-c1ccccc1	none
CNc1cc(CS(=O)c2ccccc2)nc(-c2ccccc2)n1 (centres undefined)	none
O=C(NC(Cc1ccccc1)c1ccc2c(c1)OCCCO2)c1ccccc1F (centres undefined)	KB-V1 MDR tox 16µM
Cc1ccccc1C(=O)NC1(C(F)(F)F)N=C(c2ccccc2)N(Cc2ccccc2)C1=O (centres undefined)	KB-V1 MDR tox inconclusive (no result: ASM inhibitor, SW480 rerep, Giardia killer, MCF10A rereplic)
CCn1nc(C(=O)OC(C(=O)c2c[nH]c3ccccc23)c2ccccc2)c2ccccc2c1=O (centres undefined)	KB-V1 MDR tox 11.6µM
CN1C(=O)Cc2cc(S(=O)(=O)CCC(=O)N3CCN(c4cccc(Cl)c4)CC3)ccc21	none (no result: ASM inhibitor, SW480 rerep, Giardia killer, MCF10A rereplic)
O=C(N/N=C1\CCCc2c1[nH]c1ccc(Cl)cc21)c1ccncc1	ASM inhibitor inconclusive, KB-3-1 cytotox inconclusive
Clc1ccc2nnnc(-c3ccccc3)c2c1	KB-V1 MDR tox 10µM, KB-3-1 cytotox 2.6µM, SW480 rerep inconclusive, MCF10A rereplic 3.3µM
CN(C)c1ccc(/C=C/c2nc(-c3ccccc3O)n(-c3ccccc3)n2)cc1	none (no result: ASM inhibitor, SW480 rerep, Giardia killer, MCF10A rereplic)
Cc1[nH]c2ccccc2c1C1=NNC(=Nc2ccc(F)cc2)SC1	KB-3-1 cytotox inconclusive, SW480 rerep inconclusive, MCF10A rereplic 21µM
Cc1ccc(S(=O)Cc2ccc(C(=O)NC3CCCCCC3)o2)cc1 (centres undefined)	none (no result: ASM inhibitor, SW480 rerep, Giardia killer, MCF10A rereplic)
CC(=O)c1ccc(NC(=O)CSc2nc(=O)n(Cc3ccccn3)c3c2CCC3)cc1	none (no result: ASM inhibitor, SW480 rerep, Giardia killer, MCF10A rereplic)
N#C/C(=C\c1ccc([N+](=O)[O-])o1)c1nc2ccccc2[nH]1	KB-3-1 cytotox 13µM, SW480 rerep inconclusive, MCF10A rereplic 3.7µM
CSc1ccc(/C=N/N2CCN(Cc3ccc(C)cc3C)CC2)cc1	none
O=c1n(Cc2ccc(Cl)cc2)nc2n1-c1ccccc1OC2	none (no result: ASM inhibitor, SW480 rerep, Giardia killer, MCF10A rereplic)
N#CC1=C(Nc2ccccc2)SC=C(c2ccc(Cl)c(Cl)c2)N=C1N1CCOCC1	MCF10A rereplic 16µM
CCOC(=O)CCc1c(C)c2cc3c(c(C)c2oc1=O)OCN(CCc1ccccc1OC)C3	KB-V1 MDR tox inconclusive (no result: ASM inhibitor, SW480 rerep, Giardia killer, MCF10A rereplic)
Cc1cc(=O)n2[nH]c(NCc3ccc(F)cc3)nc2n1	KB-V1 MDR tox inconclusive (no result: ASM inhibitor, SW480 rerep, Giardia killer, MCF10A rereplic)
CCOc1ccc(-n2c(-c3ccccc3)c[n+]3c2CCCCC3)cc1	KB-V1 MDR tox inconclusive, KB-3-1 cytotox 10µM
Cc1[nH]c2ccccc2c1C(=O)COC(=O)C1CC(O)CN1S(=O)(=O)c1ccc(Cl)cc1 (centres undefined)	none
Cc1ccc(C(=O)NNC(=O)c2ccc(S(=O)(=O)N3CCCCC3)cc2)cc1	SW480 rerep 16µM, MCF10A rereplic inconclusive
CCC(C)c1ccc(S(=O)(=O)N2CCN(C(C)C(=O)NC3CCCC3)CC2)cc1 (centres undefined)	KB-V1 MDR tox 5.8µM
CCOC(=O)c1ccc(NC(=O)c2oc(=O)c3ccccc3c2-c2ccccc2)cc1	KB-V1 MDR tox inconclusive (no result: ASM inhibitor, SW480 rerep, Giardia killer, MCF10A rereplic)
Cc1cc(C)n(S(=O)(=O)/C=C/c2ccccc2)n1	KB-V1 MDR tox inconclusive, KB-3-1 cytotox inconclusive, SW480 rerep inconclusive, MCF10A rereplic 16µM
Cc1ccc2oc(-c3cccc(N)c3)nc2c1	KB-V1 MDR tox inconclusive
Cc1[nH]c2c(C)cccc2c1CCNC(=O)c1ccc2c(c1[N+](=O)[O-])C(=O)c1ccccc1C2=O	KB-3-1 cytotox inconclusive, SW480 rerep 18µM, MCF10A rereplic 7.9µM
CCCc1nc2ccccc2c(C(=O)OCC(=O)Nc2ccc(S(=O)(=O)N3CCOCC3)cc2)c1CC	KB-V1 MDR tox 3.3µM, ASM inhibitor inconclusive, KB-3-1 cytotox inconclusive, SW480 rerep 21µM, MCF10A rereplic inconclusive
O=C(CCCN1C(=O)/C(=C/c2cccc(Br)c2)SC1=S)Nc1ccccn1	KB-V1 MDR tox 15µM, KB-3-1 cytotox 5.8µM, SW480 rerep inconclusive, MCF10A rereplic inconclusive
Cc1ccc(S(=O)(=O)/N=C2\C=C(Nc3ccc(O)cc3)C(=O)c3ccccc32)cc1	KB-V1 MDR tox inconclusive, KB-3-1 cytotox 4.1µM, SW480 rerep 6.3µM, MCF10A rereplic 3.3µM
O=C(Nc1cccc2ncccc12)c1ccc(-c2ccc(Br)cc2)o1	KB-V1 MDR tox 10µM
Cc1ccc(/C=N/NC(=O)Cc2ccc(Cl)cc2)c(O)c1	KB-V1 MDR tox 7.3µM, KB-3-1 cytotox inconclusive, SW480 rerep 7.3µM
Cc1cccn2c(=O)nc(SCC(=O)NC3CCCCC3)nc12	none
CCOc1ccc(Nc2nc(Cc3nnc(SCC(=O)c4ccc(C)c(C)c4)o3)cs2)cc1	KB-V1 MDR tox 13µM, SW480 rerep inconclusive
O=C1CCCc2[nH]c3cccc(/C(=C/c4ccccc4)c4ccccc4)c3c21	KB-V1 MDR tox inconclusive, MCF10A rereplic inconclusive
Cc1ccc(-n2ncc3c(N4CCCCCC4)ncnc32)cc1C	none (no result: ASM inhibitor, SW480 rerep, Giardia killer, MCF10A rereplic)
Cc1ccc(-c2cn3c(n2)sc2cc(C(=O)NCCCN4CCCCCC4)ccc23)cc1	none (no result: ASM inhibitor, SW480 rerep, Giardia killer, MCF10A rereplic)
